High-throughput results (PubChem BioAssay)
G9a inh = inhibitors of human histone lysine methyltransferase G9a. Q96KQ7. G9a H3K9 monomethylation, AlphaScreen, 2 h. Potency, µM (top dose mostly 102 µM), without a hit: top-dose activity, negative = inhibition, hits mostly inhibitors. 8.8% of 350,000 active. AID 504332; note: % is set by controls: 0 for no effect and ±100 for the full control effect; nearly all actives have a fitted effect of over 75% in size
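Chemiluminescent proximity detection of H3K9 monomethylation, read after 10 min bead incubation in the dark. Reaction: 20 nM G9a, 500 nM biotin-H3K9 peptide, 20 uM SAM cofactor, 2 h, room temperature, following 15 min enzyme-compound preincubation.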
Glioma ERSR ind = inducers of ER stress response in human glioma cells; U87-MG GRP78 promoter luciferase reporter, 16 h; Potency, µM, for inactives: top-dose activation, hits mostly activators; 0.02% of 420,000 active; note: series mostly up to about 76 µM; % of control where 0% means no effect; nearly all actives have a fitted effect of over 35% in size
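Stably transfected U87-MG glioma cells carrying a GRP78-based luciferase sensor; 16 h compound incubation. Luminescence end-point read 10 min after Bright-Glo addition at room temperature.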
12-LOX inh = ALOX12 (human) lipoxygenase inhibition. 1.1% of 580,000 active. P18054. purified 12hLO, xylenol orange hydroperoxide absorbance. Potency, µM (top dose mostly 108 µM), without a hit: at the top dose activity change, negative = inhibition, most hits filed as inhibitors. AID 1671190; note: % is set by controls: 0 for no effect and ±100 for the full control effect
Target sequence (P18054 whole entry, looked up): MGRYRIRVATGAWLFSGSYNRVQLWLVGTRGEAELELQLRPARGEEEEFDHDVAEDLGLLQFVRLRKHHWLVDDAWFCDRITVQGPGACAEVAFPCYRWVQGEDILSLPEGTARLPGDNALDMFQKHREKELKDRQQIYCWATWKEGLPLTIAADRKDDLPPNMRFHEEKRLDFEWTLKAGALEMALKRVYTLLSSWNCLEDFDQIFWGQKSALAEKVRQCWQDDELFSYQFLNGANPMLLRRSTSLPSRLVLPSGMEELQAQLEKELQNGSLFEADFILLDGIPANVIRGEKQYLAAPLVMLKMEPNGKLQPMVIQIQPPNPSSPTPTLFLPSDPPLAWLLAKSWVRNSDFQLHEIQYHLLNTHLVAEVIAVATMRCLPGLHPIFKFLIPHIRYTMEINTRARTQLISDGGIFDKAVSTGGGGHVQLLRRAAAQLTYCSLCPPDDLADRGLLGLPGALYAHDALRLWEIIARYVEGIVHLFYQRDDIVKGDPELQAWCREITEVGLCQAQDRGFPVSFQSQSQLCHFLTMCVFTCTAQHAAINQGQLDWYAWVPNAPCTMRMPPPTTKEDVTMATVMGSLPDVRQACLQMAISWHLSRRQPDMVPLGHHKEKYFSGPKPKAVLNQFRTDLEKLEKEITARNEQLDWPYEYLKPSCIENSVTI
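Hydroperoxide product was detected by ferrous iron/xylenol orange as the 573 to 405 nm absorbance ratio. Arachidonic acid at 40 uM (final) was turned over for 30 min at room temperature by 150 nM human 12hLO, pH 7.0 Hepes buffer, after 15 min compound preincubation.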
VDR inhibitor = blocks the human vitamin D receptor. VDR-SRC2-3 peptide fluorescence polarization, 2 h. Potency, µM, without a hit: max response, negative = inhibition, usual class: inhibitors. 0.93% of 400,000 active. AID 504847; note: % is set by controls: 0 for no effect and ±100 for the full control effect
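The screen uses fluorescence polarization to detect compounds that interfere with recruitment of the SRC2-3 coactivator peptide to VDR; plates are read after 2 h at room temperature.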
Sfp inh = inhibitors of Bacillus subtilis Sfp phosphopantetheinyl transferase | Q9F4F7 | Biochemical Sfp PPTase activity, qHTS | Potency, µM, without a hit: largest response in the series, negative = inhibition, most hits filed as inhibitors | 3.5% of 310,000 active | AID 1490;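 note: the enzyme is Sfp with the accession as filed and its product quenches rhodamine fluorescence; 0% = enzyme reaction without inhibitor and -100% = no enzyme wells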
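Buffer: 50 mM Hepes-Na pH 7.6, 10 mM MgCl2, 0.01% Nonidet P-40, 0.01% BSA. Enzyme 15 nM, pre-exposed to compound 15 min; substrates then added and fluorescence change tracked over 30 min.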
Numbers without * were called inactive; ? = inconclusive; · = no result given; [ ] = remark or other dose. The entries come from a sample that favours hits as a whole. Calls come from the whole dose curve; as a rule, active = well fitted curve in the direction sought with a large enough effect; inconclusive = small, poorly fitted or top-dose-only effect, or another doubt; inactive = no such curve, though single readings can be large; an effect the other way counts as inactive or inconclusive. Potency is the fitted concentration of half-maximal effect.

SMILES | G9a inh | Glioma ERSR ind | 12-LOX inh | VDR inhibitor | Sfp inh
CCOC(=O)C(=NC(C)C)NNc1cc(Cl)ccc1Cl | 8.91µM* | -2.8% | ? | 23.7% | -23.3%
COC(=O)c1[nH]c2cc(C)ccc2c1NC(=O)CN1CCN(C(=O)c2ccco2)CC1 | ? | 2.1% | -13.1% | 7.5% | 50.1µM*
O=S1(=O)CC(O)C(NCc2ccco2)C1 (stereo not drawn) | -10.3%[59 µM] | -2.0% | -17.0% | ? | 7.4%
CN(C)CCN(C(=O)c1ccc(S(=O)(=O)N2CCCC2)cc1)c1nc2ccc(Br)cc2s1 | 70.8µM* | -2.0% | -17.2% | 7.8% | -16.9%
Cc1oc2ccccc2c1CC(=O)NCCCN(C)C | 50.1µM* | -0.9% | ? | -7.9% | 8.3%
O=S1(=O)C=C(Sc2nc3ccccc3o2)c2ccccc21 | · | · | 4.8% | · | ·
O=C(Nc1cc(Cl)ccc1N1CCOCC1)c1ccc(Br)o1 | 25.1µM* | -3.6% | · | -9.3% | -5.9%
Cc1cc(C(=O)N(Cc2ccco2)Cc2cccs2)ccc1-n1cnnn1 | · | · | -3.6% | · | ·
Cc1ccc(-c2nn(-c3ccccc3)cc2C(=O)O)o1 | 4.47µM* | · | · | · | -100.5%
CCC(C)C(=O)N1c2ccccc2C(=C2SC(C(=O)OC)=C(C(=O)OC)S2)C(=S)C1(C)C (stereo not drawn) | ? | 1.4% | -1.9% | 11.1% | 50.1µM*
CNC(=S)c1ccc(N(C)C)cc1 | · | · | -6.0% | · | ·
O=C(O)Cc1sc(-c2ccccc2)nc1-c1ccccc1 | ? | -1.0% | 12.3% | 21.9% | -4.7%
COc1ccc(-n2nnc3c(SCC(=O)Nc4ccc5c(c4)OCCO5)ncnc32)cc1 | 4.0% | · | · | · | 12.6µM*
Cc1cc(NC(=O)Cc2cccc(C(F)(F)F)c2)ccc1N1CCN(C)CC1 | · | · | -48.5% | · | ·
COc1ccccc1C(=O)NCC(c1ccc(N(C)C)cc1)N1CCc2ccccc21 (stereo not drawn) | 14.1µM* | -4.1% | -8.7% | 11.3% | ·
CC[n+]1ccc(C)c2cc(S(=O)C(F)(F)F)ccc21 (stereo not drawn) | ? | -1.4% | · | 70.6% | -2.8%
COc1ccccc1C(=O)NC(=S)/C=C1/N(C)c2ccccc2C1(C)C | 10µM* | 4.3% | 28.2µM* | ? | ?
CSc1ccc(NC(N)=S)cc1 | -24.8% | 1.5% | -7.3% | -19.3% | 4.5%
S=C(NCc1ccc(Cl)c(Cl)c1)NCc1ccco1 | · | -3.5% | ? | -17.0% | 8.5%
CCn1ccnc1CN(C)Cc1cn(-c2ccc(C)cc2)nc1-c1cccc(C)c1 | 31.6µM* | -4.9% | -4.1% | 2.4% | ?
CCCCNC(=O)C1c2ccccc2Oc2ccccc21 | ? | 0.1% | 0.6% | 9.0% | 1.4%
Cc1ccc(NC(=O)N2CCc3ccccc32)cc1 | 2.1%[59 µM] | -2.5% | 0.0% | 13.5% | -10.4%
CC(C)C(NC(=O)c1ccc(C(C)(C)C)cc1)C(=O)OCC(=O)N1CCCC1 (stereo not drawn) | · | · | -22.6% | · | ·
CCOc1ccc(OCC(=O)c2c(O)c3ccccc3oc2=O)cc1 | 3.16µM* | 2.1% | ? | -5.9% | 28.2µM*
CN(C)c1ccc(/C=N/NC(=O)c2ccccc2)cc1 | -40.8% | -7.7% | 15.1% | -6.7% | 18.8%
SMILES | G9a inh | Glioma ERSR ind | 12-LOX inh | VDR inhibitor | Sfp inh
CCC1CCc2c(sc(NC(=O)CC(C)(C)C)c2C#N)C1 (stereo not drawn) | · | · | -0.1% | · | ·
S=C(Nc1ccccc1)N1CCn2cccc2C1c1cccnc1 (stereo not drawn) | ? | -1.1% | -14.1% | -4.1% | 1.2%
CCOC(=O)c1nc2ccccc2nc1NCc1ccc2c(c1)OCO2 | · | · | 4.0% | · | ·
O=C(Nc1cccc(-c2ccc(N3CCCC3)nn2)c1)Nc1cc(F)ccc1F | · | · | -12.9% | · | ·
CCc1ccc(C(=O)NNc2ccc(Cl)cc2)cc1 | 10µM* | 6.4% | -7.4% | -18.6% | 13.9%
CC(C)NC(=O)C(C#N)(Cc1ccc(C#N)cc1)Cc1ccc(C#N)cc1 | · | · | 62.1% | · | ·
CC(C)n1c(S(=O)(=O)O)nc2ccccc21 | 44.7µM* | 0.3% | · | 5.5% | -1.8%
CCOC(=O)c1ccc(N=c2scc(C)n2CC)cc1 | 22.4µM* | 2.5% | ? | -15.3% | 9.4%
S=C(Nc1ccccc1)Nc1cccc(Cl)c1Cl | · | 0.6% | -18.4% | -7.1% | -21.0%
COc1ccc(S(=O)(=O)Nc2cc(C(=O)NCCC(C)C)ccc2N2CCOCC2)cc1 | 50.1µM* | -3.3% | 23.3% | -13.0% | 10.8%
CCOC(=O)N1CCc2c(sc(NC(=O)CCS(=O)(=O)c3ccccc3)c2C(N)=O)C1 | -8.3% | -4.0% | 0.0% | -12.0% | -9.4%
Cc1ccc2cc3cc(C(=O)NCCCN4CCCCCC4)oc3nc2c1 | 44.7µM* | 3.3% | ? | -20.7% | -7.9%
O=C(/C=C/c1ccco1)Nc1cccc(C(=O)Nc2ccccc2C(=O)O)c1 | · | 0.7% | -45.4% | ? | 56.2µM*
CCN(CC)c1ccc(NC(=O)c2cc(Cl)ccc2OC)cc1 | 2.51µM* | -1.6% | ? | 6.0% | -9.2%
Cc1nnc(NC(=O)c2cc(-c3ccccn3)nc3ccccc23)s1 | · | · | -21.4% | · | ·
CN(CCOc1ccccc1)CC(=O)Nc1ccc(Cl)cc1[N+](=O)[O-] | 3.55µM* | -1.9% | ? | -26.5% | 50.1µM*
O=C(O)c1ccc(F)c(Br)c1 | · | · | -28.7% | · | ·
COc1cccc(C(=O)/C=C/Nc2ccc(S(=O)(=O)Nc3ccc(C(C)=O)cc3)cc2)c1 | 50.1µM* | 1.2% | -5.6% | -28.3% | 48.5%
CC(C)OC(=O)c1cn(-c2ccccc2)nc1-c1ccco1 | 7.94µM* | -6.1% | -79.4% | 79.4µM* | 8.91µM*
CCOC(=O)c1c(N)sc2c1CCSC2 | 50.1µM* | -2.2% | 37.5% | -13.5% | -28.7%
CCn1ccnc1CN(C)Cc1cn(-c2ccccc2C)nc1-c1ccc(OC)c(F)c1 | · | · | 85.9% | · | ·
O=C(Nc1cccnc1)c1ccc(-c2ccccc2)cc1 | -0.3% | 6.4% | -7.5% | -2.7% | -4.6%
COC(=O)[C@@]1(Cc2ccc(OC)cc2)[C@@H]2C(=CC(=O)[C@H]2CC(=O)C(=O)N(C)C)CN1C(=O)c1ccccc1 | ? | -2.2% | ? | 79.4µM* | -1.2%
O=C(COc1ccccc1C(=O)c1cnn(-c2ccccc2)c1)Nc1ccccc1 | 44.7µM* | 11.0% | -3.6% | -16.3% | 6.0%
CNC(=O)c1ccc(NC(=O)CCNC(=O)Nc2ccccc2)cc1 | 44.7µM* | -1.0% | -3.8% | -13.8% | ·
SMILES | G9a inh | Glioma ERSR ind | 12-LOX inh | VDR inhibitor | Sfp inh
COC(=O)/C=C/c1ccccc1 | · | · | -0.4%[176 µM] | · | ·
Cc1ccccc1Cc1cnc(N)s1 | · | · | 43.0% | · | ·
CN1CCN(C2=Cc3cc(Cl)ccc3Sc3cc(F)ccc32)CC1 | 12.6µM* | -17.4% | ? | 5.9% | 1.0%
c1cncc(Cc2noc(C3CN(Cc4ccsc4)C3)n2)c1 | · | · | 6.6% | · | ·
O=c1[nH]c(CSc2nc3ccccc3s2)nc2cc(Cl)ccc12 | 28.2µM* | · | ? | · | -23.5%
CSc1ccc(/C=N/n2c(C3CCCCC3)n[nH]c2=S)cc1 | 11.2µM* | -1.9% | ? | -4.5% | -6.6%
CCC(C)c1ccc(O)c(NC(=S)NC(=O)c2cccs2)c1 (stereo not drawn) | · | -9.4% | 22.4µM* | · | ·
